Compounds with a hit are over-represented: about 19% of the library has one in this group of screens.
Cycloheximide cs: Cycloheximide Counterscreen for Small Molecule Inhibitors of Shiga Toxin; cell reporter, cycloheximide protein synthesis inhibition counterscreen; max response, %; 300,000 compounds, 12% hits; in the data active = max response mostly above about 13%, no sharp cut-off; inactive = mostly below about 14%; also: read at 38.3 µM for the half of the compounds with a filed dose
Shiga inhibitor: A qHTS for Small Molecule Inhibitors of Shiga Toxin; Vero cells, Shiga toxin protein synthesis inhibition reporter; inhibition, % at 38.7 µM; 290,000 compounds, 9.2% hits; AID 2315, 2010; in the data active = inhibition mostly above about 28%, no sharp cut-off; inactive = mostly below about 43%
Pf growth 48h: Primary qHTS for delayed death inhibitors of the malarial parasite plastid, 48 hour incubation; P. falciparum luciferase growth in erythrocytes, 48 h; Potency, µM (highest dose often 28.7 µM), most hits filed as inhibitors; 310,000 compounds, 5.9% hits
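First compound was added to culture medium, then infected red cells at 0.1% parasitemia and 2% hematocrit (final). After incubation at 37 C under 5% CO2, luciferase detection reagent was dispensed and light output recorded.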
AMA1 RON2 block: qHTS for Inhibitors of AMA1-RON; Towards Development of Antimalarial Drug Lead: Primary Screen; AlphaScreen AMA1-biotinylated RON2 peptide binding; Potency, µM (highest dose often 58.2 µM), hits mostly inhibitors; 360,000 compounds, 0.2% hits; Plasmodium falciparum AMA1 (3D7) - RON2 peptide interaction; also: nearly all actives have a fitted effect of over 45% in size
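AMA1 (3D7) with his tag at 25 nM final met compounds first, then biotinylated RON2 peptide at 25 nM; detection used donor plus acceptor beads, 10 µg/mL apiece, read by AlphaScreen after 30 min at room temperature.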
SARS PLP yeast: qHTS of Yeast-based Assay for SARS-CoV PLP; Potency, µM (doses to about 32.9 µM), most hits filed as activators; 330,000 compounds, 0.19% hits; S. cerevisiae expressing SARS-CoV PLpro, growth rescue; AID 485353, 2010; calls by dose curve; also: nearly all actives have a fitted effect of over 55% in size
Pf growth 96h: Primary qHTS for delayed death inhibitors of the malarial parasite plastid, 96 hour incubation; 320,000 compounds, 6.9% hits; Potency, µM (highest dose often 28.7 µM), hits mostly inhibitors; AID 504834, 2011; P. falciparum luciferase reporter growth, 96 h
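Compounds incubated with erythrocytes infected by luciferase-expressing P. falciparum (2% hematocrit, 0.05% parasitemia final) for 96 hours, 37 C in 5% CO2. Growth inhibition scored as decreased luciferase luminescence.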
Each line names hits and unclear results; the compound was inactive in the other large screens. Unless noted, calls follow the shape of the dose curve; as a rule, active = well fitted curve in the direction sought with a large enough effect; inconclusive = small, poorly fitted or top-dose-only effect, or another doubt; inactive = no such curve, though single readings can be large; an effect the other way counts as inactive or inconclusive.

CC1CCc2sc(C(=O)NC3CCCCC3)cc2C1 (centres undefined)	none (no result: Cycloheximide cs, Shiga inhibitor)
CCN(CC)S(=O)(=O)c1cccc(C(=O)NC(C(=O)NC2=NCCS2)C(C)C)c1 (centres undefined)	Pf growth 48h inconclusive
Cc1cc(C)n2cc(CSCc3ccco3)nc2n1	none
O=C(Nc1cccc(Cl)c1)N(CCN1CCOCC1)Cc1cccc(Cl)c1	Pf growth 48h inconclusive
Cc1ccc2[nH]c(C)c(/C=C/c3cc[n+](C)cc3)c2c1	Pf growth 48h inconclusive
COC(=O)/C=c1/s/c(=C(\C#N)C(=O)NCc2ccco2)n(-c2ccccc2)c1=O	Pf growth 96h 6.6µM
O=c1c2c(-c3cccc([N+](=O)[O-])c3)ccnc2[nH]n1-c1ccccc1	none
COc1cccc(OCCn2cc(C(=O)c3ccco3)c3ccccc32)c1	Pf growth 48h 1.85µM
CC1CCN(S(=O)(=O)c2ccc3c(c2)NC(=O)CS3)CC1	none
COc1ccc(-n2c(C)cc(C(=O)CSc3ccc(NC(C)=O)cc3)c2C)cc1	Cycloheximide cs 29.4, Shiga inhibitor 69.5, Pf growth 48h inconclusive
COc1ccc(C2=NN(C(N)=S)C(c3ccco3)C2)cc1 (centres undefined)	Cycloheximide cs 20, SARS PLP yeast inconclusive
Clc1ccc(CSc2cc3c(nn2)-c2ccccc2CC3)cc1	Cycloheximide cs 15.0
O=C(O/N=C1\CCCc2ccccc21)c1ccc(F)cc1	Cycloheximide cs 16.0, Shiga inhibitor 21.4
O=C(O)c1cc(-c2ccc3c(c2)OCO3)nc2ccc(Cl)cc12	none
COc1ccc(CC(=O)N/N=C(/C)c2ccco2)cc1	none
Cc1ccc(/C=C(\NC(=O)c2ccc(C)cc2)C(=O)NCCCn2ccnc2)cc1	none
O=C(O)c1ccc(CN(c2ccccc2)S(=O)(=O)c2ccccc2)cc1	Pf growth 48h inconclusive
COc1cccc(N=CC=C2OC(C)(C)C(C)(C)O2)c1	Cycloheximide cs 49.4, Shiga inhibitor 87.5, Pf growth 48h inconclusive
CN(C)c1ccc(-c2csc(C(C)(O)c3ccc(F)c(F)c3)n2)cc1 (centres undefined)	AMA1 RON2 block 20µM (no result: Cycloheximide cs, Shiga inhibitor, Pf growth 48h, SARS PLP yeast, Pf growth 96h)
O=C(COc1ccccc1Cl)NCCCNC(=O)c1ccco1	none
CN(C)S(=O)(=O)c1cccc(NC(=O)c2cc(-c3cccs3)nn2-c2cccc(Cl)c2)c1	Pf growth 48h inconclusive, Pf growth 96h 15µM
COc1cccc(NC(=S)NC(=O)c2cncc(Br)c2)c1	none (no result: Cycloheximide cs, Shiga inhibitor, Pf growth 48h, SARS PLP yeast, Pf growth 96h)
CC(=O)c1ccccc1C(=O)N1CCCC(C(=O)c2ccc(C(F)(F)F)cc2)C1 (centres undefined)	Cycloheximide cs 54, Shiga inhibitor 70
CCN(CC)CCOC(=O)/C=C/c1ccccc1	none
CCOc1ccc(C(C)NC(=S)NC2CCCCC2)cc1OCC (centres undefined)	Pf growth 48h 0.083µM, Pf growth 96h inconclusive
CC(c1ccccc1)N(C)C(=O)CSc1nnc(C2CC2)n1C1CC1 (centres undefined)	none (no result: Cycloheximide cs, Shiga inhibitor)
COc1cccc(C2=CC(c3cccs3)n3nnnc3N2)c1 (centres undefined)	Cycloheximide cs 41, Shiga inhibitor 48 (no result: Pf growth 48h)
Cc1ccc(C)c(OCc2cc(C(=O)N3CCN(C4CCCCC4)CC3)no2)c1	none (no result: Cycloheximide cs, Shiga inhibitor, Pf growth 48h, SARS PLP yeast, Pf growth 96h)
NC(=O)c1ccc(-n2nnnc2SCC(=O)NC2CCCCC2)cc1	Pf growth 96h 13.1µM
O=S(=O)(CCSc1nc2ccccc2s1)c1nc2ccccc2s1	Pf growth 48h 12µM
CCC(=O)Oc1ccc(C(=O)Nc2ccc([N+](=O)[O-])cc2)cc1	Cycloheximide cs 39.7, Shiga inhibitor 102.4, Pf growth 96h inconclusive
C=C1[C@@H](C)[C@H]2[C@H](Cc3ccccc3)NC(=O)[C@]23OC(=O)/C=C/[C@H](O)CCC[C@@H](C)C/C=C/[C@H]3[C@@H]1O	none (no result: Pf growth 48h, Pf growth 96h)
OC1Cc2ccccc2C1Nc1cccc(C(F)(F)F)c1 (centres undefined)	none (no result: Cycloheximide cs, Shiga inhibitor, Pf growth 48h, SARS PLP yeast, Pf growth 96h)
Cc1nc2ccc(F)cc2cc1C(=O)NCC1CCCO1 (centres undefined)	Pf growth 48h inconclusive, Pf growth 96h 6.6µM
C/C(=N/NC(=O)c1ccoc1C)c1ccc(NC(=O)c2ccncc2)cc1	Cycloheximide cs 63.3, Shiga inhibitor 104.2
CC1=C(C(=O)Nc2ccccn2)C(c2ccc(Br)cc2)NC(=S)N1 (centres undefined)	Cycloheximide cs 37, Shiga inhibitor 50
COc1cc(CNc2ccc3c(c2)OCCO3)ccc1OCC(N)=O	none
Cn1nccc1C(=O)Oc1ccc(/C=N/NC(=O)c2ccccc2O)cc1	Shiga inhibitor 75, Pf growth 48h inconclusive
Cc1ccc(C2=NOC(c3nnc(-c4ccccc4)o3)C2)cc1 (centres undefined)	none (no result: Cycloheximide cs, Shiga inhibitor, Pf growth 48h, SARS PLP yeast, Pf growth 96h)
Oc1ccccc1-c1cc(-c2cccc(F)c2)n[nH]1	Cycloheximide cs 37, Shiga inhibitor 122, Pf growth 96h inconclusive
Nn1c(SCC(=O)Nc2ccc(F)cc2F)nnc1C1CCCCC1	Cycloheximide cs 42, Shiga inhibitor 55, AMA1 RON2 block inconclusive
O=C(Cc1ccccc1F)NCC1(N2CCOCC2)CCCCC1	none
CCOC(=O)c1c(C)[nH]c(C(=O)COC(=O)/C=C/c2ccc(OCC#N)c(OC)c2)c1C	none
C#CCSc1n[nH]c(=O)n1-c1cccc(C(F)(F)F)c1	none
c1ccc(C2CCC(N3CCNCC3)CC2)cc1 (centres undefined)	SARS PLP yeast inconclusive
COc1cc(C(=O)NC(=S)Nc2ccc(N3CCCC3)cc2)cc(OC)c1OC	Pf growth 48h 9.3µM, Pf growth 96h inconclusive
CCN1CCN(c2cc(C)c3cc(NC(=S)N(CC)CC)ccc3n2)CC1	Pf growth 48h 13µM
CCN(CC)C(=O)[C@H]1C[C@H](CC(=O)NCCN2CCOCC2)C(=O)N2CCc3c([nH]c4cc(-c5ccco5)ccc34)[C@]12C	none (no result: Cycloheximide cs, Shiga inhibitor, Pf growth 48h, Pf growth 96h)
COc1ccc(-c2csc3nc(C)nc(N4CCN(c5ccc(C(C)=O)cc5)CC4)c23)cc1OC	Cycloheximide cs 31, Shiga inhibitor 65, Pf growth 48h inconclusive, Pf growth 96h inconclusive
O=[N+]([O-])c1ccc(Nc2cccc(F)c2)nc1	none
CCC(C)c1ccccc1NC(=O)CN1CCN(C/C=C/c2ccccc2)CC1 (centres undefined)	Pf growth 48h inconclusive, Pf growth 96h 13µM
Cc1ccc(N(CC2CO2)S(=O)(=O)c2ccccc2[N+](=O)[O-])cc1 (centres undefined)	none
Nc1cc(=O)[nH]c(SCCSc2ccccc2)n1	none
CC1=C(C(=O)OCc2ccccc2)C(c2ccc3c(c2)OCO3)NC(=O)N1CCCC(=O)O (centres undefined)	none (no result: Cycloheximide cs, Shiga inhibitor, Pf growth 48h, SARS PLP yeast, Pf growth 96h)
Clc1ccc2nc(CSCc3ccccc3)cn2c1	Cycloheximide cs 49, Shiga inhibitor 99
CN(Cc1ccccc1)CC(O)COc1ccc(CNCCc2ccncc2)cc1 (centres undefined)	Pf growth 48h 5.2µM
